Assay results taken from the supplement of paper PMC8728848.
The entries come from a sample that favours the strongest signals as a whole.

Experiments:
Assay in all cases: glycan array binding signal (z-score within array); higher = stronger binding
Conditions in all cases: glycan notation: IUPAC condensed, linker removed
[1] = molecular target: Fuc(a1-2)Gal(b1-3)GalNAc(b1-3)Gal
Method in brief: (§1)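 Glycan array data were curated from 3228 arrays in the Consortium for Functional Glycomics database and kept only where the protein sequence was available. Glycan names were converted to IUPAC-condensed notation, and columns mapping to the same glycan were averaged. The binding signal is a within-array Z-score, averaged across arrays of the same protein sequence at different concentrations or buffers and across linkers. Negative Z-scores can be read as non-binding.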

[2] = molecular target: Fuc(a1-2)Gal(b1-3)GalNAc(b1-3)Gal(a1-4)Gal(b1-4)Glc
Method in brief: as §1

Fuc(a1-2)Gal(b1-4)GlcNAc = molecular target: Fuc(a1-2)Gal(b1-4)GlcNAc
Method in brief: as §1

Fuc(a1-2)[Gal(a1-3)]Gal = molecular target: Fuc(a1-2)[Gal(a1-3)]Gal
Method in brief: as §1

[3] = molecular target: Fuc(a1-2)[GalNAc(b1-3)]Gal
Method in brief: as §1

[4] = molecular target: Fuc(a1-3)[Gal(b1-4)]Glc6S
Method in brief: as §1

[5] = molecular target: Gal(a1-3)[Gal(a1-4)]Gal(b1-4)GlcNAc
Method in brief: as §1

Gal(a1-4)Gal(b1-4)GlcNAc = molecular target: Gal(a1-4)Gal(b1-4)GlcNAc
Method in brief: as §1

[6] = molecular target: Gal(b1-3)[GlcNAc(b1-6)]GalNAc
Method in brief: as §1

[7] = molecular target: Gal(b1-4)GlcNAc(b1-3)Gal(b1-4)Glc
Method in brief: as §1

[8] = molecular target: Gal(b1-4)GlcNAc(b1-3)[Gal(b1-4)GlcNAc(b1-6)]Gal(b1-4)GlcNAc
Method in brief: as §1

[9] = molecular target: Gal(b1-4)GlcNAc(b1-6)Gal(b1-4)GlcNAc
Method in brief: as §1

[10] = molecular target: Gal(b1-4)GlcNAc(b1-6)[Gal(b1-3)]GalNAc
Method in brief: as §1

Gal3S4S(b1-4)GlcNAc = molecular target: Gal3S4S(b1-4)GlcNAc
Method in brief: as §1

Gal3S6S(b1-4)GlcNAc6S = molecular target: Gal3S6S(b1-4)GlcNAc6S
Method in brief: as §1

Gal6S(b1-4)Glc6S = molecular target: Gal6S(b1-4)Glc6S
Method in brief: as §1

[11] = molecular target: GlcNAc(a1-3)Gal(b1-4)GlcNAc
Method in brief: as §1

GlcNAc(b1-3)Man = molecular target: GlcNAc(b1-3)Man
Method in brief: as §1

[12] = molecular target: GlcNAc(b1-3)[GlcNAc(b1-6)]GalNAc
Method in brief: as §1

[13] = molecular target: GlcNAc(b1-4)Gal(b1-4)GlcNAc
Method in brief: as §1

[14] = molecular target: GlcNAc(b1-4)GlcNAc(b1-4)GlcNAc(b1-4)GlcNAc(b1-4)GlcNAc(b1-4)GlcNAc
Method in brief: as §1

Kdn(a2-3)Gal(b1-3)GlcNAc = molecular target: Kdn(a2-3)Gal(b1-3)GlcNAc
Method in brief: as §1

[15] = molecular target: Man(a1-2)Man(a1-3)[Man(a1-2)Man(a1-6)]Man
Method in brief: as §1

Man(b1-4)GlcNAc = molecular target: Man(b1-4)GlcNAc
Method in brief: as §1

[16] = molecular target: Neu5Ac(a2-3)Gal(b1-3)GalNAc6S
Method in brief: as §1

[17] = molecular target: Neu5Ac(a2-3)Gal(b1-4)GlcNAc(b1-2)Man(a1-3)[Neu5Ac(a2-6)Gal(b1-4)GlcNAc(b1-2)Man(a1-6)]Man(b1-4)GlcNAc(b1-4)GlcNAc
Method in brief: as §1

[18] = molecular target: Neu5Ac(a2-6)Gal(b1-4)GlcNAc(b1-2)Man(a1-3)[Neu5Ac(a2-6)Gal(b1-4)GlcNAc(b1-2)Man(a1-6)]Man(b1-4)GlcNAc(b1-4)GlcNAc
Method in brief: as §1

Neu5Gc(a2-3)Gal(b1-4)Glc = molecular target: Neu5Gc(a2-3)Gal(b1-4)Glc
Method in brief: as §1

Neu5Gc(a2-6)GalNAc = molecular target: Neu5Gc(a2-6)GalNAc
Method in brief: as §1

B1: Factor H (Homo sapiens), P08603 (protein)
chain: MRLLAKIICLMLWAICVAEDCNELPPRRNTEILTGSWSDQTYPEGTQAIYKCRPGYRSLGNVIMVCRKGEWVALNPLRKCQKRPCGHPGDTPFGTFTLTGGNVFEYGVKAVYTCNEGYQLLGEINYRECDTDGWTNDIPICEVVKCLPVTAPENGKIVSSAMEPDREYHFGQAVRFVCNSGYKIEGDEEMHCSDDGFWSKEKPKCVEISCKSPDVINGSPISQKIIYKENERFQYKCNMGYEYSERGDAVCTESGWRPLPSCEEKSCDNPYIPNGDYSPLRIKHRTGDEITYQCRNGFYPATRGNTAKCTSTGWIPAPRCTLKPCDYPDIKHGGLYHENMRRPYFPVAVGKYYSYYCDEHFETPSGSYWDHIHCTQDGWSPAVPCLRKCYFPYLENGYNQNYGRKFVQGKSIDVACHPGYALPKAQTTVTCMENGWSPTPRCIRVKTCSKSSIDIENGFISESQYTYALKEKAKYQCKLGYVTADGETSGSITCGKDGWSAQPTCIKSCDIPVFMNARTKNDFTWFKLNDTLDYECHDGYESNTGSTTGSIVCGYNGWSDLPICYERECELPKIDVHLVPDRKKDQYKVGEVLKFSCKPGFTIVGPNSVQCYHFGLSPDLPICKEQVQSCGPPPELLNGNVKEKTKEEYGHSEVVEYYCNPRFLMKGPNKIQCVDGEWTTLPVCIVEESTCGDIPELEHGWAQLSSPPYYYGDSVEFNCSESFTMIGHRSITCIHGVWTQLPQCVAIDKLKKCKSSNLIILEEHLKNKKEFDHNSNIRYRCRGKEGWIHTVCINGRWDPEVNCSMAQIQLCPPPPQIPNSHNMTTTLNYRDGEKVSVLCQENYLIQEGEEITCKDGRWQSIPLCVEKIPCSQPPQIEHGTINSSRSSQESYAHGTKLSYTCEGGFRISEENETTCYMGKWSSPPQCEGLPCKSPPEISHGVVAHMSDSYQYGEEVTYKCFEGFGIDGPAIAKCLGEKWSHPPSCIKTDCLSLPSFENAIPMGEKKDVYKAGEQVTYTCATYYKMDGASNVTCINSRWTGRPTCRDTSCVNPPTVQNAYIVSRQMSKYPSGERVRYQCRSPYEMFGDEEVMCLNGNWTEPPQCKDSTGKCGPPPPIDNGDITSFPLSVYAPASSVEYQCQNLYQLEGNKRITCRNGQWSEPPKCLHPCVISREIMENYNIALRWTAKQKLYSRTGESVEFVCKRGYRLSSRSHTLRTTCWDGKLEYPTCAKR
**Q.** B1 was tested. Which “glycan array binding signal (z-score)” value [1] did it give?
**A.** 3.46

**Q.** What about the “glycan array binding signal (z-score)” value [2] of the same binder?
**A.** 0.586

**Q.** What about the “glycan array binding signal (z-score)” value (Fuc(a1-2)Gal(b1-4)GlcNAc) of the same binder?
**A.** 3.15

**Q.** And the “glycan array binding signal (z-score)” value (Fuc(a1-2)[Gal(a1-3)]Gal)?
**A.** -0.294

**Q.** And the “glycan array binding signal (z-score)” value [3]?
**A.** 3.61

**Q.** And the “glycan array binding signal (z-score)” value [4]?
**A.** -0.418

**Q.** What about the “glycan array binding signal (z-score)” value [5] of the same binder?
**A.** -0.355

**Q.** What about the “glycan array binding signal (z-score)” value (Gal(a1-4)Gal(b1-4)GlcNAc) of the same binder?
**A.** -0.467

**Q.** What about the “glycan array binding signal (z-score)” value [6] of the same binder?
**A.** -0.403

**Q.** And the “glycan array binding signal (z-score)” value [7]?
**A.** -0.248

**Q.** And the “glycan array binding signal (z-score)” value [8]?
**A.** -0.173

**Q.** And the “glycan array binding signal (z-score)” value [9]?
**A.** -0.316

**Q.** What about the “glycan array binding signal (z-score)” value [10] of the same binder?
**A.** -0.537

**Q.** What about the “glycan array binding signal (z-score)” value (Gal3S4S(b1-4)GlcNAc) of the same binder?
**A.** -0.168

**Q.** What about the “glycan array binding signal (z-score)” value (Gal3S6S(b1-4)GlcNAc6S) of the same binder?
**A.** 11.8

**Q.** And the “glycan array binding signal (z-score)” value (Gal6S(b1-4)Glc6S)?
**A.** 0.498

**Q.** And the “glycan array binding signal (z-score)” value [11]?
**A.** -0.015

**Q.** And the “glycan array binding signal (z-score)” value (GlcNAc(b1-3)Man)?
**A.** 2.51

**Q.** And the “glycan array binding signal (z-score)” value [12]?
**A.** 1

**Q.** What about the “glycan array binding signal (z-score)” value [13] of the same binder?
**A.** 0.172

**Q.** What about the “glycan array binding signal (z-score)” value [14] of the same binder?
**A.** -0.101

**Q.** And the “glycan array binding signal (z-score)” value (Kdn(a2-3)Gal(b1-3)GlcNAc)?
**A.** 1.99

**Q.** And the “glycan array binding signal (z-score)” value [15]?
**A.** 0.253

**Q.** What about the “glycan array binding signal (z-score)” value (Man(b1-4)GlcNAc) of the same binder?
**A.** -0.282

**Q.** What about the “glycan array binding signal (z-score)” value [16] of the same binder?
**A.** -0.221

**Q.** What about the “glycan array binding signal (z-score)” value [17] of the same binder?
**A.** 0.231

**Q.** What about the “glycan array binding signal (z-score)” value [18] of the same binder?
**A.** -0.439

**Q.** What about the “glycan array binding signal (z-score)” value (Neu5Gc(a2-3)Gal(b1-4)Glc) of the same binder?
**A.** -0.053

**Q.** What about the “glycan array binding signal (z-score)” value (Neu5Gc(a2-6)GalNAc) of the same binder?
**A.** -0.411
